Tests used:
Assay in all cases: log2 ratio of Biotin-Ahx-Ub-VS probe labelling (fragment/DMSO); higher = less target engagement (more negative = stronger competition), active = hit call of the paper (q ≤ 0.05, log2 ratio ≤ -1)
Settings in all cases: compound concentration: 200 uM; treatment time: 3 h
[1] = molecular target: T1, USP42 (UniProt Q9H9J4)
T1 sequence (whole entry): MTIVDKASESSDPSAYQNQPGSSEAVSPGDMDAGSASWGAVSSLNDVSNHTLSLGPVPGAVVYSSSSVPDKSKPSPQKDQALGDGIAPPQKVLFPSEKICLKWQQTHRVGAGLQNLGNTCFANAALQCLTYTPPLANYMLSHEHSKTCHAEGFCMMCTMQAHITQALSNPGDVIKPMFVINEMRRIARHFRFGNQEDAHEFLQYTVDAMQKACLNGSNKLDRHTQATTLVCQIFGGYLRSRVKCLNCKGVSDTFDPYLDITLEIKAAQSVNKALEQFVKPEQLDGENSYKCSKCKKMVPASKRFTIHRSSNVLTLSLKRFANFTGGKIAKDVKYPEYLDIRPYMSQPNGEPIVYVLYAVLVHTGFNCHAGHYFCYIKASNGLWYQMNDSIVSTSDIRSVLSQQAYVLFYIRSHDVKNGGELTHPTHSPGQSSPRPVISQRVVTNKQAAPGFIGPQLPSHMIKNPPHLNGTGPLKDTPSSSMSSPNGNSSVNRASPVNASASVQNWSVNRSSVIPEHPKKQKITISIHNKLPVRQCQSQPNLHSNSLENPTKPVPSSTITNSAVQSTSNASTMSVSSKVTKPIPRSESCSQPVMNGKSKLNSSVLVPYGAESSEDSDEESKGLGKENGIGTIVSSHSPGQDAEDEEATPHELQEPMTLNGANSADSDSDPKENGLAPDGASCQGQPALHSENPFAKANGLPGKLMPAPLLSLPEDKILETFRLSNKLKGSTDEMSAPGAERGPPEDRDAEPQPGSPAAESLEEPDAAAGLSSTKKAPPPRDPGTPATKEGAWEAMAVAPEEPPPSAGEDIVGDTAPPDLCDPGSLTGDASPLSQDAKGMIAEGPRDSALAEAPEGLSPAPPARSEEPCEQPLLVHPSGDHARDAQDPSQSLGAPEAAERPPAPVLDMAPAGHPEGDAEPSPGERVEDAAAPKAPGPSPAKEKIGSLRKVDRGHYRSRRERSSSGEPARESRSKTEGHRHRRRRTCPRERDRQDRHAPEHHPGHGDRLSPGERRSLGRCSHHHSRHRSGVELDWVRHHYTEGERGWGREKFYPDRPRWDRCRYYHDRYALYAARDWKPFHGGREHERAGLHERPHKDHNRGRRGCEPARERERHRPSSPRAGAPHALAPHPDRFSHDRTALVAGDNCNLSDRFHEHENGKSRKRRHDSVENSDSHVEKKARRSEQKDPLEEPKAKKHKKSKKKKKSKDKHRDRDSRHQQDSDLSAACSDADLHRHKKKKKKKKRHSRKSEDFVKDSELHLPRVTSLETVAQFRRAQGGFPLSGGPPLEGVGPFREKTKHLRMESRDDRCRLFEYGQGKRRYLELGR
Method in brief: (§1)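 Using Biotin-Ahx-Ub-VS at 0.5 µM final for 1 h, DUBs were labelled in HEK293T lysate (495 µg per sample) that had first been treated in triplicate with fragment at 200 µM or vehicle for 3 h. NeutrAvidin enrichment, LysC and trypsin digestion and diaPASEF LC-MS/MS followed. Spectronaut label-free quantities were global-median-normalised. Values are average log2 fragment/vehicle ratios by unpaired t-test, using proteins with ≥2 unique peptides.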

[2] = molecular target: USP46 (UniProt P62068)
Method in brief: as §1

[3] = molecular target: T2, USP47 (UniProt Q96K76)
T2 sequence (whole entry): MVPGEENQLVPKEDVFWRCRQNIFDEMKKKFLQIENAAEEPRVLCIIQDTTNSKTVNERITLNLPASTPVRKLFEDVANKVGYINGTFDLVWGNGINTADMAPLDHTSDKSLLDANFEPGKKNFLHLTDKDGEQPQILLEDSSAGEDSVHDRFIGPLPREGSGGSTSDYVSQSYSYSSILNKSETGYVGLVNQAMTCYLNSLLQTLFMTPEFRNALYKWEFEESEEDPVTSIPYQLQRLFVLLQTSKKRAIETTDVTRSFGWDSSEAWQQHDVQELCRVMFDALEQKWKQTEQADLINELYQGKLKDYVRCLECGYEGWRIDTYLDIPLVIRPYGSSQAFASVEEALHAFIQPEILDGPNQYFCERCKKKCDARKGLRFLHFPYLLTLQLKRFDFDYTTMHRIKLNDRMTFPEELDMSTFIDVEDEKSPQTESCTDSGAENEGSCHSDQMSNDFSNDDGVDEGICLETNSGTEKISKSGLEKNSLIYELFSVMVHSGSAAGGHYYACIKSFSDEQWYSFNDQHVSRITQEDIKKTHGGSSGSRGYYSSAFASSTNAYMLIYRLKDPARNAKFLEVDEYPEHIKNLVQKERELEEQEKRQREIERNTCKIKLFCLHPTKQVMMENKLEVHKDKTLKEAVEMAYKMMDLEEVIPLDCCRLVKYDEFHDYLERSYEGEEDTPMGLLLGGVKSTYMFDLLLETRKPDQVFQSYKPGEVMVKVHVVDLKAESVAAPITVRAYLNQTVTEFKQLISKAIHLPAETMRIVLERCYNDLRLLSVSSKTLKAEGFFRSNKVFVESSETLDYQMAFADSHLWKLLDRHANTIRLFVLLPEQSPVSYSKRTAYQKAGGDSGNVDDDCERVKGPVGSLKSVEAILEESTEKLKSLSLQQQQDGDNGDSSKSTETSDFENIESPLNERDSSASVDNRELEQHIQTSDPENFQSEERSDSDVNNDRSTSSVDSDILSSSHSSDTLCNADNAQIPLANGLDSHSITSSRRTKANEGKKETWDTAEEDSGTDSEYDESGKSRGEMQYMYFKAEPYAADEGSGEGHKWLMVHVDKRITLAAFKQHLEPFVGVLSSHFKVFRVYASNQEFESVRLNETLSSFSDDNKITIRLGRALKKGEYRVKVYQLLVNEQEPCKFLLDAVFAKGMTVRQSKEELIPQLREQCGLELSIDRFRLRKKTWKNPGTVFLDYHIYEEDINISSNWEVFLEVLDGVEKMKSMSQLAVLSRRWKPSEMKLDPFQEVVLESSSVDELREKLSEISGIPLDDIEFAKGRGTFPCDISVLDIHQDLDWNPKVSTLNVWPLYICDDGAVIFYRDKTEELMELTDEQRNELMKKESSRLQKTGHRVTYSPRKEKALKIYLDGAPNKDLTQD
Method in brief: as §1

[4] = molecular target: T3, USP48 (UniProt Q86UV5)
T3 sequence (whole entry): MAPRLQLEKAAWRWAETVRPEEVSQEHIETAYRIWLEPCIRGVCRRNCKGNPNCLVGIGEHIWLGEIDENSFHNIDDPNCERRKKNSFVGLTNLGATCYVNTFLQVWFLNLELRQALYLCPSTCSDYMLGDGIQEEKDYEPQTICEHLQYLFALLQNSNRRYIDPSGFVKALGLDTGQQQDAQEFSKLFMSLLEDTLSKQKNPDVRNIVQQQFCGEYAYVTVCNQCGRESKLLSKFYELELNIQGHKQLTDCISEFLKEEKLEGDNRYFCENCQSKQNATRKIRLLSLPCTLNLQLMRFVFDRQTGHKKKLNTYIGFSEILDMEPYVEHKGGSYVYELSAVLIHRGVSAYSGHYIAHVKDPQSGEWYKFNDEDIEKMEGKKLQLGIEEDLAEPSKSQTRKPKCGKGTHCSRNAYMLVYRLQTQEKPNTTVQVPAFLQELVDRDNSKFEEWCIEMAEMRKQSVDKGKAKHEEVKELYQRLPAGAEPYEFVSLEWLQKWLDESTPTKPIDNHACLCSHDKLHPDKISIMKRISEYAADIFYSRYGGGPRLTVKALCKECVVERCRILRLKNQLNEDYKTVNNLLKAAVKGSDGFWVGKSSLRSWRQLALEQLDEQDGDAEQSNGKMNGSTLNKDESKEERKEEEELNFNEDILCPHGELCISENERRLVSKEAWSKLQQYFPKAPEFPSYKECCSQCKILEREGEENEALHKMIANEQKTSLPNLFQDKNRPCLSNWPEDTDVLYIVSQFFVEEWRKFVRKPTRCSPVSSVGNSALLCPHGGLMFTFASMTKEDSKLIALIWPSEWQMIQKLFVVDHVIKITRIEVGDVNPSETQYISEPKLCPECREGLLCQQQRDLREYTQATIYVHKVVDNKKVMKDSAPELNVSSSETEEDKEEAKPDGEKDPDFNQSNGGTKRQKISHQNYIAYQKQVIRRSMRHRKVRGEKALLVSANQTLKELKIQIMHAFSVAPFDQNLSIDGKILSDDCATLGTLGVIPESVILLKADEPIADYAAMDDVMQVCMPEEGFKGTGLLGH
Method in brief: as §1

[5] = molecular target: T4, USP5 (UniProt P45974)
T4 sequence (whole entry): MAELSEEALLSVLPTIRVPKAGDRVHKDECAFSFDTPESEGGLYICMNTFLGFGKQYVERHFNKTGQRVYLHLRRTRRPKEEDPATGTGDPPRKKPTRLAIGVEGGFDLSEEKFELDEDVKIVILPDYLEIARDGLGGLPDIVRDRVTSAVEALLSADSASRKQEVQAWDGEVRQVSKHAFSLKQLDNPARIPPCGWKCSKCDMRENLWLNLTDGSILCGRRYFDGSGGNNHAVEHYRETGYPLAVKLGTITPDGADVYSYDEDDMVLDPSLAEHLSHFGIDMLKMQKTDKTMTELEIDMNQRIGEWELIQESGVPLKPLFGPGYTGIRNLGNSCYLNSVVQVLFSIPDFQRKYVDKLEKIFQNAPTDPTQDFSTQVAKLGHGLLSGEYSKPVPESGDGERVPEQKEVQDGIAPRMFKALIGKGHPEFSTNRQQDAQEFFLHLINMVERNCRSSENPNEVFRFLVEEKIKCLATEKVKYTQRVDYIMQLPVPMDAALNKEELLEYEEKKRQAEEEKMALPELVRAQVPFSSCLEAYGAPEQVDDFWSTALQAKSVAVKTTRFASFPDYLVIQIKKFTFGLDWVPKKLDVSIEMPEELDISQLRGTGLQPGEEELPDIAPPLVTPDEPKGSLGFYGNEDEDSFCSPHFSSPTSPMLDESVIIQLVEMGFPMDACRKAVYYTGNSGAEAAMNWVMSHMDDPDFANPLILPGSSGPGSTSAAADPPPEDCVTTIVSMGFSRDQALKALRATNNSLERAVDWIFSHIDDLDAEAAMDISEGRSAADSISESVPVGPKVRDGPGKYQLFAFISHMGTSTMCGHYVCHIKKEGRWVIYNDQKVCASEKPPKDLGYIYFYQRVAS
Method in brief: as §1

[6] = molecular target: USP54 (UniProt Q70EL1)
Method in brief: as §1

[7] = molecular target: USP7 (UniProt Q93009)
Method in brief: as §1

[8] = molecular target: T5, USP8 (UniProt P40818)
T5 sequence (whole entry): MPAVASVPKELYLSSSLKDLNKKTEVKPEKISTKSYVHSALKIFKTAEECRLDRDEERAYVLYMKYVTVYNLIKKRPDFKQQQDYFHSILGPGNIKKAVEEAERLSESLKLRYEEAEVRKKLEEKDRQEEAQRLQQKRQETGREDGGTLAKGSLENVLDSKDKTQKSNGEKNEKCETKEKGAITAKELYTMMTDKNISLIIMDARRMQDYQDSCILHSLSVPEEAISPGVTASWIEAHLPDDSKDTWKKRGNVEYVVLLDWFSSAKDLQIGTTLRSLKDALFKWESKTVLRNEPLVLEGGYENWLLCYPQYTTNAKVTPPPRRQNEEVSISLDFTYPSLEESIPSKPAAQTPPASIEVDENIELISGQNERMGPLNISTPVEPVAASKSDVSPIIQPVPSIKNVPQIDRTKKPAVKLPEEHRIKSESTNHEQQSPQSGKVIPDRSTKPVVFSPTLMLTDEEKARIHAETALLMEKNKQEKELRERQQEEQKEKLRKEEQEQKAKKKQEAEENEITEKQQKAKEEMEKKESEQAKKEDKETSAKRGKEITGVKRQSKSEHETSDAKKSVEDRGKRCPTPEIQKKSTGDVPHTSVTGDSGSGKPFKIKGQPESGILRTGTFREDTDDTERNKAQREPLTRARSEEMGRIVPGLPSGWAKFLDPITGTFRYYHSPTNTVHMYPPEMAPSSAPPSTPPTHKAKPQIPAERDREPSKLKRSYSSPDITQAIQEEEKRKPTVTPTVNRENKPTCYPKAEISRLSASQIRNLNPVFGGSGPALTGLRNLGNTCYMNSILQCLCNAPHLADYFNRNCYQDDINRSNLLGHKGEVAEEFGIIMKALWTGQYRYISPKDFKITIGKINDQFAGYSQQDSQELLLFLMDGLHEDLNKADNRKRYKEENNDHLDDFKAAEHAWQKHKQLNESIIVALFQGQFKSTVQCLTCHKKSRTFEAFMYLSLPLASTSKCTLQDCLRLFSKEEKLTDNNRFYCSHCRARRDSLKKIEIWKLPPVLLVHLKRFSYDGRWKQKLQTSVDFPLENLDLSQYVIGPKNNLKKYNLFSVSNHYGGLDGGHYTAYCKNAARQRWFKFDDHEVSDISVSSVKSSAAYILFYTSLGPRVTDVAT
Method in brief: as §1

Measured: log2 ratio of Biotin-Ahx-Ub-VS probe labelling

Chain of USP7 (Q93009 whole entry, looked up): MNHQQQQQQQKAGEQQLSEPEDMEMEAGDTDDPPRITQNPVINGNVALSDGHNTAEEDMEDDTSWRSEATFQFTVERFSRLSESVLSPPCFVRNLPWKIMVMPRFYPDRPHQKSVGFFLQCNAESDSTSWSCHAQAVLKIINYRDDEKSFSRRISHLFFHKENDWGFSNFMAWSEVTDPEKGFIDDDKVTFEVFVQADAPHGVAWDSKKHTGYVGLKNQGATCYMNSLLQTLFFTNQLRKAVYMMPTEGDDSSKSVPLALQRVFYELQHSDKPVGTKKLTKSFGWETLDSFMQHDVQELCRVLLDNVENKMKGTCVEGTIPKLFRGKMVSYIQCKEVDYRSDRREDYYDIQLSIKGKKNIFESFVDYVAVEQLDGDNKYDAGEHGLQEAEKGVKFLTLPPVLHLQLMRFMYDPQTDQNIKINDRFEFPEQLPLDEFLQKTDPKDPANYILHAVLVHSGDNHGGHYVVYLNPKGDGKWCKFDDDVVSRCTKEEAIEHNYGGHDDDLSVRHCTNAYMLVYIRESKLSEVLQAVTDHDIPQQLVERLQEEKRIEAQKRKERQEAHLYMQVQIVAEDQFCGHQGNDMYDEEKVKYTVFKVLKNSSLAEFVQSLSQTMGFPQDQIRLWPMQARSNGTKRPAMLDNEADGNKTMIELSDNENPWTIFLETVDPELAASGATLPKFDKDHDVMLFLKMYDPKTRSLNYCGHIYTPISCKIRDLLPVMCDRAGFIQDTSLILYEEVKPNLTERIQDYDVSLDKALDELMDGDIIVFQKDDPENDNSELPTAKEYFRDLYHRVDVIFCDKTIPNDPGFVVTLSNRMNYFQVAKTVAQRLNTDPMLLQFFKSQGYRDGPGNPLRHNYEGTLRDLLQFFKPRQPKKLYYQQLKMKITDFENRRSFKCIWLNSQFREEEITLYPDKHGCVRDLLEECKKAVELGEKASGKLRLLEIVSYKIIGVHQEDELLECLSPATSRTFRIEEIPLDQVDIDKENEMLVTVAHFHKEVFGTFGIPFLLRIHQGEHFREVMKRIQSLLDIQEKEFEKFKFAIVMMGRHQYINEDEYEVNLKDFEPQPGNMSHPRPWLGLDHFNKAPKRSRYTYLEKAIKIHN
Chain of USP54 (Q70EL1 whole entry): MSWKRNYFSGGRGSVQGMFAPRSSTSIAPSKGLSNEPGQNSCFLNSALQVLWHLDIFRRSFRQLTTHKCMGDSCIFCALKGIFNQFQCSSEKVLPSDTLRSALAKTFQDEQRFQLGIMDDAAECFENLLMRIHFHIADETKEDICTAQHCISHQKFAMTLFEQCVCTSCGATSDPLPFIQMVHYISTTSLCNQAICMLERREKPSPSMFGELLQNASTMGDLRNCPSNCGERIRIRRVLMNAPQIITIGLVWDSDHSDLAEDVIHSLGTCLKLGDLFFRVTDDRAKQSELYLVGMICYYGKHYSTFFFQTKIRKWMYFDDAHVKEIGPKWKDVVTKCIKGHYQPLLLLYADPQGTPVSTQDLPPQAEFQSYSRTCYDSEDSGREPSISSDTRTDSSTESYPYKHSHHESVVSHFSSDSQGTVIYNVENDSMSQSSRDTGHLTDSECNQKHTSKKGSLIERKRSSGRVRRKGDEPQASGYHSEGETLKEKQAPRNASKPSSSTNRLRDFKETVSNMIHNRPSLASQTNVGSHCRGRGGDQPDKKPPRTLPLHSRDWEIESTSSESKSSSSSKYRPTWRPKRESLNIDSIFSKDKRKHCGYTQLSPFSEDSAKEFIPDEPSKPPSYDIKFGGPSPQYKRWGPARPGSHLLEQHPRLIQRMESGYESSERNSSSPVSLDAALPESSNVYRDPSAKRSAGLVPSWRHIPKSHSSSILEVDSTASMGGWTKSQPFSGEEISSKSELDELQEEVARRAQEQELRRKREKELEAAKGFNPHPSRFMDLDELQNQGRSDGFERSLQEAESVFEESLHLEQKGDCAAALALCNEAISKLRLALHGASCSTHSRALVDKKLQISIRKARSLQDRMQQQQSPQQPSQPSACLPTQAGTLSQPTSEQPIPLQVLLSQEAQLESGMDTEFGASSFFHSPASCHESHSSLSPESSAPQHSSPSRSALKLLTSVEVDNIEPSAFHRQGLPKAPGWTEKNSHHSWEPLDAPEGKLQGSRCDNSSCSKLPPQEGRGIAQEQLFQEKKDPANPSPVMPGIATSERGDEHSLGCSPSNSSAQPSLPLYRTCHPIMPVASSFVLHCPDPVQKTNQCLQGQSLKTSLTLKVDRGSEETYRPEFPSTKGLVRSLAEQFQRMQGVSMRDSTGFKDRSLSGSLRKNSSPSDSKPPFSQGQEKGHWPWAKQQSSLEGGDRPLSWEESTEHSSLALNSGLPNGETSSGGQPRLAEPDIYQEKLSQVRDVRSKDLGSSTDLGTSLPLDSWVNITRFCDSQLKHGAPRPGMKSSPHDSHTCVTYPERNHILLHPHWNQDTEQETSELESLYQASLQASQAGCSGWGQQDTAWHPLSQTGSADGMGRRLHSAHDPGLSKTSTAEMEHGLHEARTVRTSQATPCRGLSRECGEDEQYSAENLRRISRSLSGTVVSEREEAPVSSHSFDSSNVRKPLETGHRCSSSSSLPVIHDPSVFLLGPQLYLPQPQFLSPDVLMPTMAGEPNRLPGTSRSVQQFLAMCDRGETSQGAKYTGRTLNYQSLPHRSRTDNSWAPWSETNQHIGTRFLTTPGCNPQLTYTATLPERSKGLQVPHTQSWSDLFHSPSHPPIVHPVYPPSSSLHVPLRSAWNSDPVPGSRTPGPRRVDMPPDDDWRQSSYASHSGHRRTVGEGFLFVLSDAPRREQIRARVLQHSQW
Chain of USP46 (P62068 whole entry): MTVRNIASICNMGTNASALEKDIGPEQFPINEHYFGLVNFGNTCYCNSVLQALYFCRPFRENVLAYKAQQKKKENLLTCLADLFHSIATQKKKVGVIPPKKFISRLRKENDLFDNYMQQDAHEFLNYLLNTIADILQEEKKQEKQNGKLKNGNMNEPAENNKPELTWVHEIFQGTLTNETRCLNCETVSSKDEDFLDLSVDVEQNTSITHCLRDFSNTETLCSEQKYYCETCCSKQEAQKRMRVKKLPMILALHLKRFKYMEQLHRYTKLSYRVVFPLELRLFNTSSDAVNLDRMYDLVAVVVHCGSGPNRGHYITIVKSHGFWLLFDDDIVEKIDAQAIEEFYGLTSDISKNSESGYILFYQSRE

O=C(CCl)N1CCC(C(O)c2ccc(F)cc2)CC1 (stereo not drawn)
inactive: [1] 0.365 | [2] 0.252 | [3] -0.324 | [4] 0.00604 | [5] 0.131 | [6] -0.000277 | [7] -0.0695 | [8] 0.0961

Reference: the supplement of paper PMC11732987, “Enantioselective OTUD7B fragment discovery through chemoproteomics screening and high-throughput optimisation” (Communications Chemistry, 2025)
